DT40 TDP1 no CPT = qHTS for Inhibitors of human tyrosyl-DNA phosphodiesterase 1 (TDP1): qHTS in cells in absence of CPT; DT40 Tdp1-/- hTDP1 cells, no CPT, ATP luminescence, 48 h; Potency, µM (titrated, usually from 46.2 µM), inactives show at the top dose activity change, negative = growth inhibition, actives largely listed as inhibitors; 420,000 compounds, 15% hits; AID 686978, 2013; note: % is set by controls: 0 for no effect and ±100 for the full control effect; nearly all actives have a fitted effect of over 55% in size
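A cellular qHTS used chicken DT40 cells lacking endogenous Tdp1 but carrying stably transfected human TDP1. Compounds were applied without camptothecin, and cell growth kinetics were judged by ATP-dependent luminescence after ≥48 hr.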
HT1080-NT tox = kills 2HG-producing HT-1080-NT fibrosarcoma cells. HT-1080-NT fibrosarcoma viability, CellTiter-Glo ATP luminescence, 48 h. Potency, µM (series often up to 46.1 µM), without a hit: at the highest dose activity, negative = less viability, hits mostly cytotoxic. 360,000 compounds, 1.6% hits. AID 686970;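 note: NT is the 2HG producing partner of a matched IDH1 knockdown line; 0% = DMSO-treated cells and -100% = media-only wells without cells; nearly all actives have a fitted effect of over 55% in size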
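A 48-hour cytotoxicity screen used HT-1080-NT cells plated 2 hours before compound delivery. ATP-based CellTiter-Glo luminescence measured viability, normalized to DMSO and no-cell controls.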
TDP1 cell CPT = growth inhibition of DT40 Tdp1-/-;hTDP1 cells with camptothecin (screen for TDP1 inhibitors); chicken DT40 Tdp1-/-;hTDP1 cells + 20 nM CPT, ATP luminescence, 48 h; Potency, µM (doses to about 46.2 µM), without a hit: at the highest dose activity change, negative = growth inhibition, most hits filed as inhibitors; 420,000 compounds, 12% hits; AID 686979; note: % is set by controls: 0 for no effect and ±100 for the full control effect; nearly all actives have a fitted effect of over 55% in size
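Chicken DT40 Tdp1-/- cells complemented with human TDP1, 400 cells/well, exposed to compounds plus 20 nM camptothecin for at least 48 h at 37 C; viability read as ATP content by CellTiter-Glo luminescence.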
TGFb SMAD3 inh = inhibitors of TGF-b signaling | HepG2 CAGA-GFP TGF-b/SMAD3 reporter, GFP fluorescence, 18 h; TGF-beta stimulated, 500 pg/mL final | Potency, µM (top dose mostly 46.1 µM), for the others: top-dose activity, negative = inhibition, most hits filed as inhibitors | 410,000 compounds, 1.2% hits; note: % is set by controls: 0 for no effect and ±100 for the full control effect; nearly all actives have a fitted effect of over 65% in size
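Smad-responsive CAGA-GFP expression was quantified in HEPG2 cells exposed to compounds and 500 pg/mL final TGF-beta for 18 h at 37 degrees C; unstimulated wells defined full inhibition.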
HT1080 IDH1KD tx = toxicity to HT-1080 IDH1 knockdown cells (counter line). HT-1080 IDH1 knockdown viability, ATP luminescence, 48 h. Potency, µM (series often up to 46.1 µM), for the others: top-dose activity, negative = toxicity, hits mostly cytotoxic. 360,000 compounds, 2% hits;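 note: 0% = DMSO wells and -100% = cell-free medium wells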
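Cytotoxicity counter-line: IDH1KD HT-1080, 48 h, CellTiter-Glo. Curves classed by r2, magnitude and activity.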
HepG2 tox = counter-screen for TGF-b inhibitors: cytotoxicity in HepG2 cells. HepG2 CAGA-GFP viability, ATP luminescence, 18 h. Potency, µM (series often up to 46.1 µM), for the others: top-dose activity change, negative = cytotoxicity, actives largely listed as cytotoxic. 410,000 compounds, 0.76% hits
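CellTiter-Glo luminescence gave cytotoxicity after 18 hours at 37 degrees C. The cells were HepG2 CAGA-GFP in 1% FBS DMEM, stimulated with 500 pg/mL TGF-beta after compound addition. %Activity was normalised to no-cell wells (complete cell-killing) and DMSO (no toxicity), and curves were fitted and classified.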
* hit, by the source's call; ? = inconclusive; · = not tested or not shown; [ ] = another dose, or the depositor's remark. A selection: hits, their analogues and other compounds. The true share with any hit is near 17%. Calls come from the whole dose curve; as a rule, active = well fitted curve in the direction sought with a large enough effect; inconclusive = small, poorly fitted or top-dose-only effect, or another doubt; inactive = no such curve, though single readings can be large; an effect the other way counts as inactive or inconclusive. Potency is the fitted concentration of half-maximal effect.

SMILES	DT40 TDP1 no CPT	HT1080-NT tox	TDP1 cell CPT	TGFb SMAD3 inh	HT1080 IDH1KD tx	HepG2 tox
O=C(CSCc1cnn(-c2ccccc2)c1-n1cccc1)NCc1ccc(F)cc1	?	·	?	?	·	-41.9%
O=C(c1ccc2c(c1)N(Cc1ccc(F)cc1)C(=O)c1ccccc1S2(=O)=O)N1CCCC1	16.4µM*	·	23.1µM*	0.0%	·	-25.0%
CC(=O)Nc1ccc(-c2ccnc3c2CC(C)(C(=O)Nc2ccc(Cl)c(C(F)(F)F)c2)O3)cc1 (stereo unspecified)	23.1µM*	?	14.6µM*	?	16.4µM*	-59.2%
O=C(Nc1ccc2c(c1)OCCO2)C(C1CC1)n1c(=O)c(-c2ccco2)nc2ccccc21 (stereo unspecified)	-18.0%	2.3%	0.6%	·	-3.1%	·
O=C(CN1C(=O)C(=O)N(Cc2ccccc2)C1=O)Nc1ccc(F)c(Cl)c1	-5.0%	-17.4%	-0.3%	-3.0%	-2.6%	0.0%
S=C(NCc1ccccc1)Nc1cccc2cnccc12	18.4µM*	-3.7%	11.6µM*	-1.6%	?	12.2%
COC(=O)CN(C)C(=O)c1ccc2nc(Cc3cccc(Cl)c3)oc2c1	-18.1%	3.2%	-25.1%	-4.0%	-7.3%	-14.5%
COc1cccc(NC(=O)C(c2ccccc2)N2CCCCC2)c1 (stereo unspecified)	?	-7.1%	-27.8%	-1.7%	0.7%	-0.3%
CC(=O)Nc1cc(C(=O)N2CCN(c3ccccc3)CC2C)cc2ncn(CCc3ccccn3)c12 (stereo unspecified)	-13.6%	·	-10.8%[9.04 µM]	·	·	·
CN(CC(=O)Nc1ccc(Cl)cc1)CC(=O)Nc1sc2c(c1C(N)=O)CCC2	14.6µM*	-5.8%	20.6µM*	?	-19.1%	-19.1%
O=C(Nc1ccccc1)c1cc(N2CCOCC2)nc2ccccc12	?	-13.6%	-16.8%	-20.9%	-7.8%	1.9%
COc1cc(NS(=O)(=O)c2ccc(-n3cccn3)cc2)cc(OC)c1	11.6µM*	-10.9%	13µM*	-16.9%	-19.8%	-27.7%
COc1cc(-c2coc3c(C(=O)NCc4ccc(C(F)(F)F)cc4)cccc23)ccc1O	20.6µM*	?	14.6µM*	?	25.9µM*	-28.6%
COc1ccc2oc(C(=O)N3CCN(C(c4ccccc4)c4ccccc4)CC3)c(C)c2c1	18.4µM*	-20.2%	?	-34.8%	-22.9%	-6.7%
CCC(=O)/C=C1/Sc2ccc(OC)cc2N1CC	?	-5.2%	10.3µM*	-0.8%	1.3%[9.24 µM]	-19.5%
COC(=O)c1ccc2nc(-c3cccc(Cl)c3)c(CC3CCCCC3)n2c1	-16.6%	14.1%	5.2%	·	9.6%	·
O=C(NCCN1CCOCC1)c1ccc(NC(=O)c2ccc(Br)o2)cc1	-19.2%	20.4%	-15.8%	·	9.3%	·
COc1cccc(N=CNc2cccc(OC)c2)c1	6.4%	-22.3%	0.7%	16.7%	?	-13.2%
CC1CCN(CCCNC(=O)c2cc(Sc3ccc(F)cc3)nc3ccccc23)CC1	?	·	23.1µM*	0.0%	·	-31.2%
O=C(NC1CCCCC1)C(c1ccccc1)N(C(=O)c1cccs1)c1ccc2c(c1)OCO2 (stereo unspecified)	?	-2.2%	?	5.1%	-7.3%	-3.5%
CCOC(=O)c1c(NC(=O)CSc2nnc(Cc3ccccc3)o2)sc(C(C)=O)c1C	20.6µM*	-8.3%	20.6µM*	-4.4%	-12.8%	-7.0%
Cn1c(=O)c(-c2ccc(F)cc2)nc2cnc(OCc3ccccc3)nc21	21.4%	·	0.4%	·	·	·
CCN(Cc1ccncc1)C(=O)c1ccc(C)c(S(=O)(=O)N2CCCCC2)c1	?	0.0%	?	-2.2%	-0.8%	3.7%
Cc1cccc(N2C(=O)CC(Sc3nc(C)c4c(n3)CCCC4)C2=O)c1 (stereo unspecified)	-14.1%	7.08µM*	?	1.1%	10µM*	0.6%
Cn1c(C23CC4CC(CC(C4)C2)C3)n[nH]c1=S	?	1.7%	?	-4.9%	-0.3%	-4.8%
SMILES	DT40 TDP1 no CPT	HT1080-NT tox	TDP1 cell CPT	TGFb SMAD3 inh	HT1080 IDH1KD tx	HepG2 tox
Cc1ccc(C)c(C(=O)Cn2ncc(Cl)c(Cl)c2=O)c1	3.26µM*	-26.2%	5.8µM*	?	18.4µM*	-46.6%
COc1ccc(NC(=O)C2CCN(c3nc(-c4ccc(OC)cc4)no3)CC2)cc1	?	1.7%	?	-9.8%	-3.8%	-4.5%
CCOC(=O)c1cccc(C2=CC(=O)CC(C)(C)C2)c1	-20.1%	0.5%	?	12.9%	-2.0%	3.9%
CCOC(=O)c1nc(NCc2cccc(OC)c2)c2ccccc2n1	16.4µM*	0.4%	?	?	6.4%	-5.2%
Cc1cccc(N2C(=O)CC(Sc3nnc(C)s3)C2=O)c1 (stereo unspecified)	6.51µM*	10.7%	5.17µM*	?	9.8%	0.5%
COc1ccc(Nc2cc(C)c3cc(NC(=O)Cc4c(F)cccc4Cl)ccc3n2)cc1	13µM*	·	16.4µM*	0.4%	·	-27.1%
CC1(C)Cc2c(c(-c3ccco3)nc3sc4c(NCCO)ncnc4c23)CO1	9.2µM*	-5.0%	23.1µM*	1.6%	-3.5%	0.0%
Oc1ccccc1C=NN=Cc1c(O)ccc2ccccc12	?	-0.4%	?	-7.0%	3.4%	-10.7%
CCOc1ccc(-c2cc(C(=O)O)c3ccccc3n2)c(OCC)c1	-19.6%	14.1µM*	-11.9%	5.6%	7.08µM*	-21.3%
O=C(Nc1cc(Br)ccc1O)c1cc(-c2ccc3c(c2)OCO3)on1	-2.5%	16.5%	-2.0%	-16.1%	15.2%	-11.5%
CN(C(=O)COC(=O)C1CSC2(C)CCC(=O)N12)c1ccccc1 (stereo unspecified)	0.9%	1.2%	-7.8%	1.0%	0.0%	-15.2%
Nc1nc2ncccn2c1-c1ccc(C(F)(F)F)cc1	-18.2%	-1.8%	8.4%	·	5.9%	·
CCC(C)[C@H]1CN=C(N)N1CCc1cccc2ccccc12 (stereo partly specified)	2.06µM*	?	1.84µM*	?	-16.3%	-59.0%
Cc1cccc(C(=O)NCC(=O)NNC(=O)c2ccccc2O)c1	-15.8%	-10.4%	-3.0%	-2.2%	-10.1%	-6.4%
O=C(CN1CCN(S(=O)(=O)N2CCOCC2)CC1)Nc1ccc(Cl)c(Cl)c1	16.4µM*	-27.7%	?	-12.7%	-10.9%	-26.2%
CCCNC(=O)C1(C)CCN(C(=O)COc2ccc(C(C)(C)C)cc2)C1 (stereo unspecified)	-27.0%	-1.6%	-19.0%	4.9%	8.8%	-19.1%

Compound activity (PubChem)
